The subject of experiment [1] is DLD1. Nature of the experiment: nucleolar normality score relative to DMSO (fraction of DMSO control); RPE1 is a non-cancer human cell line; higher = more normal nucleoli (less nucleolar stress). On the procedure:
(§1)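 Selected screen hits were validated in hTERT lines (BJ5TA, CHON-002, RPE1) and cancer lines (DLD1, HCT116). Cells were immunostained for nucleolin and UBF and the nucleolar normality score was measured per field of view, with 4 fields per drug. Scores are normalized to each cell line's own DMSO control. Dose and time are not stated for this panel.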

For experiment [2], the system named is HCT116. The experiment is described as above. On the procedure: as §1

We go through twelve compounds from the supplement of paper PMC10723795.

± gives the standard deviation of the averaged measurements.

In the case of `CC(C)n1nc(-c2ccc3oc(N)nc3c2)c2c(N)ncnc21` [Sapanisertib], the results for the nucleolar normality score in experiment [1] and in experiment [2] were 0.398 ± 0.035 and 0.549 ± 0.021, respectively.
With `Cc1cnc(CNC(=O)c2c(=O)c3ccc(N4CCCN(C)CC4)nc3n3c2sc2ccccc23)cn1`, the nucleolar normality score in experiment [1] came to 0.224 ± 0.045; in experiment [2], 0.404 ± 0.19.
Taken in the same sequence, the figures for `COc1cccc2c1C(=O)c1c(O)c3c(c(O)c1C2=O)C[C@@](O)(C(=O)CO)C[C@@H]3O[C@H]1C[C@H](N)[C@H](O)[C@H](C)O1` [Doxorubicin] were 0.36 ± 0.056 and 0.253 ± 0.036.
`COC[C@H](NC(=O)c1cnc(C)s1)C(=O)N[C@@H](COC)C(=O)N[C@@H](Cc1ccccc1)C(=O)[C@@]1(C)CO1` [Oprozomib]: the nucleolar normality score in experiment [1] turned out to be 0.471 ± 0.054; in experiment [2] it was 0.658 ± 0.046.
Regarding `Cc1nc(-c2cn3c(n2)-c2ccc(-c4cnn(C(C)(C)C(N)=O)c4)cc2OCC3)n(C(C)C)n1` [Taselisib], the nucleolar normality score in experiment [1] is 0.485 ± 0.067; in experiment [2], 0.588 ± 0.052.
For the compound `CN(C)CCNC(=O)c1cccn2c(=O)c3cc4ccccc4cc3nc12`, the results for the nucleolar normality score in experiment [1] and in experiment [2] were 0.173 ± 0.037 and 0.202 ± 0.013, respectively.
`C=CCNC1=C2C[C@@H](C)C[C@H](OC)[C@H](O)[C@@H](C)/C=C(\C)[C@H](OC(N)=O)[C@@H](OC)/C=C\C=C(/C)C(=O)NC(=CC1=O)C2=O`: the results for the nucleolar normality score in experiment [1] and in experiment [2] were 0.436 ± 0.052 and 0.462 ± 0.027, respectively.
Take `CC(C)C[C@H](NC(=O)[C@H](CCc1ccccc1)NC(=O)CN1CCOCC1)C(=O)N[C@@H](Cc1ccccc1)C(=O)N[C@@H](CC(C)C)C(=O)[C@@]1(C)CO1` [Carfilzomib]: the values for the nucleolar normality score in experiment [1] and in experiment [2] were 0.436 ± 0.059 and 0.574 ± 0.063, respectively.
With `CN1CC[C@H](c2c(O)cc(O)c3c(=O)cc(-c4ccccc4Cl)oc23)[C@H](O)C1` [Flavopiridol], the nucleolar normality score in experiment [1] amounted to 0.432 ± 0.076; in experiment [2], 0.452 ± 0.057.
As to `CC(C)c1c2cc(-c3ccnc(NC4CCC(NC5CCOCC5)CC4)n3)ccc2nn1C` (centres undefined), the nucleolar normality score in experiment [1] is 0.509 ± 0.046; in experiment [2] it was 0.507 ± 0.016.
In the case of `CCc1cnn2c(NCc3ccc[n+]([O-])c3)cc(N3CCCC[C@H]3CCO)nc12` [Dinaciclib], the figures for the nucleolar normality score in experiment [1] and in experiment [2] were 0.442 ± 0.09 and 0.428 ± 0.052, respectively.
Taken in the same sequence, the figures for `CC(C)c1cc(C(=O)N2Cc3ccc(CN4CCN(C)CC4)cc3C2)c(O)cc1O` [Onalespib] were 0.363 ± 0.023 and 0.434 ± 0.027.
